# Experimental data: PubChem BioAssay (EPA / NIEHS)
# Where “and” joins values, the source holds several entries; their conditions need not be identical. Identical values can stand only once. Some structures have more than one record in an assay (separate samples or runs), and their calls can disagree. Calls of active or inactive are those of the source. Rule for the calls: active = hit-call score of the fitted dose curve at least 0.9, where 1 is the maximum; inactive = score below 0.9.
# Read-out: Peroxisomal acyl-coenzyme A oxidase 1 (ACOX1) gene, ACOX1 (gene 51)
# Test: LTEA_HepaRG_ACOX1: Life Technologies and Expression Analysis (LTEA) Assay for Peroxisomal acyl-coenzyme A oxidase 1 (ACOX1) gene using HepaRG (AID 2283467)
# Details: mRNA level, 48 h; actives raise or lower the signal
# Protocol: LTEA_HepaRG is a cell based, multiplexed-readout assay that uses HepaRG, a human liver cell line, with measurements taken at 48 hours after chemical dosing on a 96-well plate.LTEA_HepaRG_ACOX1 is one of 102 assay component(s) measured in the LTEA HepaRG cell culture assay. It is a marker of Steatosis.Data from the assay component LTEA_HepaRG_ACOX1 was analyzed into 1 endpoint. This assay endpoint, LTEA_HepaRG_ACOX1, was analyzed with bidirectional fitting relative to DMSO as the negative control and baseline of activity. Using a type of inducible reporter, measures of mRNA induction for gain or loss-of-signal activity can be used to understand regulation of transcription factor activity. To generalize the intended target to other relatable targets, this assay endpoint is annotated to the oxidase intended target family, where the subfamily is steatosis.
# A total of 1060 chemcials from the ToxCast library were tested in eight-point concentration-response experiments. Cell culture and cytotoxicity assays were conducted at Thermo Fisher Scientific's Custom Services facility (Madison, WI). A single lot of human HepaRG cells (Thermo Fisher Scientific, Frederick, MD) was used for the cell culture experiments. 96-well format collagen type I coated plates of human HepaRG cells were prepared using established methods. Briefly, cryopreserved HepaRG cells were thawed, plated at a density of approximately 100,000 cells/well in HepaRG Thaw, Plate, and General Purpose media (HPRG770, Thermo Fisher Scientific), and incubated for 48 hours. 0.5% DMSO was selected as vehicle control to balance the requisite need of DMSO in HepaRG cultures to maintain differentiation (for example, baseline metabolism, proportions of hepatocytes vs. cholangiocytes), while enabling further hepatic receptor pathway activation (for example, PXR and CAR) in response to chemical exposure. 48 hours after plating, the culture medium was replaced with HepaRG Serum-Free Incudtion Media. Cells were exposed to each test chemical in duplicate and maintained in CO2 incubators for another 48 hours. Chemical plates were thawed to room temperature and 200x concentrations of treatment groups were prepared. 8-point conentration-reponse curves were made with the highest exposure at 100 uM, followed by half-log dilutions, all in 0.5% DMSO. Each test plate contained variouse controls, induction positive controls (1mM phenobarbital), cytotoxicity positive controls ([…] aflatoxin B1), vehicle controls (0.5% DMSO), and total lysis controls (0.5% DMSO). Cell morphology images were taken using an Essen IncuCyte FLR automated microscope, with six 96-well plates imaged in about 24 minutes. Images were captured and exported and JPEG files. Spent culture media was transfered to black-well plates for the LDH assay, and remaining media was sorted at -80 C for later use. Cells were treated with RLT buffer and frozen until shipped for gene expression analysis. Total RNA was isolated from the cell suspension in 75 uL of Buffer RLT (Qiagen, Germantown, MD 20874) by Quintiles/Expression Analysis (Durham, NC) using a custom isolation procedure. Total RNA from each plate well was transferred to a preamplification plate. Fluidigm's 96.96 Dynamic ArrayTM (Fluidigm, Amsterdam, the Netherlands) technology was used for gene expression analyses by quantitative reverse transcription polymerase chain reaction (qRT-PCR, performed by Quintiles/Expression Analysis, Durham, NC)89. Standard TaqManTM Assays (Applied Biosystems/ThermoFisher Scientific, Foster City, CA) were used to assess the expression of 93 genes selected based on their selectivity and sensitivity to important hepatic receptors known to be modulated by environmental chemicals; importance in human hepatocyte functionality; and hepatotoxicity. […]
Structure (SMILES),AC50,outcome
CCCN(CCOc1c(Cl)cc(Cl)cc1Cl)C(=O)n1ccnc1,50 µM (active),
COc1nn(CSP(=S)(OC)OC)c(=O)s1,,inactive
Oc1ccc(Cl)cc1Cc1ccccc1,,inactive
C#CCN1C(=O)COc2cc(F)c(N3C(=O)C4=C(CCCC4)C3=O)cc21,,inactive
CCc1ccc(C(=O)NN(C(=O)c2cc(C)cc(C)c2)C(C)(C)C)cc1,,inactive
ClC1C(Cl)C(Cl)C(Cl)C(Cl)C1Cl (stereo unspecified),,inactive
CN1CSC(=S)N(C)C1,,inactive
O=S(=O)(O)C(F)(F)C(F)(F)C(F)(F)C(F)(F)C(F)(F)C(F)(F)C(F)(F)C(F)(F)F,,inactive
CC(C)(C)C(O)/C(=C\c1ccc(Cl)cc1Cl)n1cncn1 (stereo unspecified),50 µM (active),
CCC(C)(C)C(=O)OC1=C(c2ccc(Cl)cc2Cl)C(=O)OC12CCCCC2,,inactive
O=C(O)C(F)(F)C(F)(F)C(F)(F)C(F)(F)C(F)(F)C(F)(F)C(F)(F)F,3.48 µM (active) and 8.37 µM (active),
CCCN(CCC)c1c([N+](=O)[O-])cc(C(F)(F)F)cc1[N+](=O)[O-],,inactive
CCC(C)Nc1c([N+](=O)[O-])cc(C(C)(C)C)cc1[N+](=O)[O-] (stereo unspecified),,inactive
COP(=S)(OC)Oc1ccc(SC)c(C)c1,,inactive
CCC(C)(NC(=O)c1cc(Cl)c(C)c(Cl)c1)C(=O)CCl (stereo unspecified),85.1 µM (active),
Oc1cc(Cl)ccc1Oc1ccc(Cl)cc1Cl,,inactive
COP(=O)(OC)OC=C(Cl)Cl,,inactive
C[C@H]1[C@H](c2ccc(Cl)cc2)SC(=O)N1C(=O)NC1CCCCC1,,inactive
O=C(NC(=O)c1c(F)cccc1F)Nc1ccc(OC(F)(F)C(F)OC(F)(F)F)c(Cl)c1 (stereo unspecified),,inactive
O=S1OCC2C(CO1)C1(Cl)C(Cl)=C(Cl)C2(Cl)C1(Cl)Cl (stereo unspecified),53.9 µM (active),

Structure (SMILES),AC50,outcome
CNC(=O)Oc1ccccc1OC(C)C,,inactive
O=C(Nc1ccccc1)Nc1cnns1,50 µM (active),
CC1(c2ccc(Oc3ccccc3)cc2)OC(=O)N(Nc2ccccc2)C1=O (stereo unspecified),26.7 µM (active),
Cc1[nH]c(=O)n(C(C)(C)C)c(=O)c1Cl,,inactive
N#Cc1c(Cl)c(Cl)c(Cl)c(C#N)c1Cl,,inactive
CNC(=O)/C=C(\C)OP(=O)(OC)OC,,inactive
COP(=S)(OC)Oc1ccc([N+](=O)[O-])cc1,,inactive
O=[N+]([O-])c1c(Cl)c(Cl)c(Cl)c(Cl)c1Cl,,inactive
CC(C)N(C(=O)COc1nnc(C(F)(F)F)s1)c1ccc(F)cc1,19.4 µM (active),
N#CN,,inactive
CC[C@H](C)[C@H]1O[C@]2(C=C[C@@H]1C)C[C@@H]1C[C@@H](C/C=C(\C)[C@@H](O[C@H]3C[C@H](OC)[C@@H](O[C@H]4C[C@H](OC)[C@@H](O)[C@H](C)O4)[C@H](C)O3)[C@@H](C)/C=C/C=C3\CO[C@@H]4[C@H](O)C(C)=C[C@@H](C(=O)O1)[C@]34O)O2 (tested in a mixture with another compound),30.2 µM (active),
CC(C)OC(=O)Nc1cccc(Cl)c1,,inactive
CNC(=O)CSP(=S)(OC)OC,,inactive
O=C(O)CCCOc1ccc(Cl)cc1Cl,20.5 µM (active),
OCCOc1ccccc1,,inactive
CCN(CC)C(=O)SCc1ccc(Cl)cc1,,inactive
O=[N+]([O-])/N=C1\NCCN1Cc1ccc(Cl)nc1,29.7 µM (active),
CCOC1Oc2ccc(OS(C)(=O)=O)cc2C1(C)C (stereo unspecified),60.8 µM (active),
CCOCN(C(=O)CCl)c1c(C)cccc1CC,78.9 µM (active),
CC(C)(C)C(O)C(Oc1ccc(Cl)cc1)n1cncn1 (stereo unspecified),1.25 µM (active),inactive
